7 compounds from ChEMBL document CHEMBL1961873, “Compounds: GSK PKIS; Assays: Nanosyn kinase panel” (2012) can be followed below.

The test system of assay [1] is Proto-oncogene tyrosine-protein kinase receptor Ret (Homo sapiens), P07949 [Y791F]. To be noted: at 1 µM.
Assay [2] concerns the target Macrophage-stimulating protein receptor (Homo sapiens) (UniProt Q04912). The following applies: at 0.1 µM.
Assay [3] shares this target. The following applies: at 1 µM.
Assay [4] addresses Proto-oncogene tyrosine-protein kinase ROS (Homo sapiens) (UniProt P08922). The following applies: at 0.1 µM.
Assay [5] shares this target. The following applies: at 1 µM.
Assay [6] has as its target Proto-oncogene tyrosine-protein kinase Src (Homo sapiens) (UniProt P12931). To be noted: at 0.1 µM.
Assay [7] has the same target. The following applies: at 1 µM.
Assay [8] concerns the target Tyrosine-protein kinase Srms (Homo sapiens) (UniProt Q9H3Y6). To be noted: at 0.1 µM.
For assay [9] the target is unchanged. To be noted: at 1 µM.
For assay [10], the target named is Tyrosine-protein kinase SYK (Homo sapiens) (UniProt P43405). The following applies: at 0.1 µM.
Assay [11] has the same target. The following applies: at 1 µM.
Assay [12] concerns the target T1, Tyrosine-protein kinase Tec (Homo sapiens) (UniProt P42680).
T1 sequence (whole entry): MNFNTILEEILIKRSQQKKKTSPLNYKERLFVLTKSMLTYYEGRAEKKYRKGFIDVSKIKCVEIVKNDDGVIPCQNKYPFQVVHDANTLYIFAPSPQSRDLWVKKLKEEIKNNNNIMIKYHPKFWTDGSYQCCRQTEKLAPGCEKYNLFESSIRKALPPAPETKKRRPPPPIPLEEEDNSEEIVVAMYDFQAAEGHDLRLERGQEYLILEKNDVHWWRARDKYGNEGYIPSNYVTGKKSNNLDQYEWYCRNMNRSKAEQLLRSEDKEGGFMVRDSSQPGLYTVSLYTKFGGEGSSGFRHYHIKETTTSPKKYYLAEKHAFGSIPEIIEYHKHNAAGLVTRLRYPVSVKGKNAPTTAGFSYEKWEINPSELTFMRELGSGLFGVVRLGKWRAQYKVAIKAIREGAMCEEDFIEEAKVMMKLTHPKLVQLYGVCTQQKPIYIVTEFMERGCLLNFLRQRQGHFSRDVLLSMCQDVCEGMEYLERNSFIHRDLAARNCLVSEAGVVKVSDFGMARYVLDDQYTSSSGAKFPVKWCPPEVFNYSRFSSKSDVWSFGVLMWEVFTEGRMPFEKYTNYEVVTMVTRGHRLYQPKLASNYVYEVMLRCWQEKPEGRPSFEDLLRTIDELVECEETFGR
To be noted: at 0.1 µM.

Assay [13] concerns the target T1, Tyrosine-protein kinase Tec (Homo sapiens). The following applies: at 1 µM.
In assay [14] the target is Angiopoietin-1 receptor (Homo sapiens) (UniProt Q02763). The following applies: at 0.1 µM.
For assay [15] the target is unchanged. To be noted: at 1 µM.
Assay [16] concerns the target T2, Non-receptor tyrosine-protein kinase TNK1 (Homo sapiens) (UniProt Q13470).
T2 sequence (whole entry): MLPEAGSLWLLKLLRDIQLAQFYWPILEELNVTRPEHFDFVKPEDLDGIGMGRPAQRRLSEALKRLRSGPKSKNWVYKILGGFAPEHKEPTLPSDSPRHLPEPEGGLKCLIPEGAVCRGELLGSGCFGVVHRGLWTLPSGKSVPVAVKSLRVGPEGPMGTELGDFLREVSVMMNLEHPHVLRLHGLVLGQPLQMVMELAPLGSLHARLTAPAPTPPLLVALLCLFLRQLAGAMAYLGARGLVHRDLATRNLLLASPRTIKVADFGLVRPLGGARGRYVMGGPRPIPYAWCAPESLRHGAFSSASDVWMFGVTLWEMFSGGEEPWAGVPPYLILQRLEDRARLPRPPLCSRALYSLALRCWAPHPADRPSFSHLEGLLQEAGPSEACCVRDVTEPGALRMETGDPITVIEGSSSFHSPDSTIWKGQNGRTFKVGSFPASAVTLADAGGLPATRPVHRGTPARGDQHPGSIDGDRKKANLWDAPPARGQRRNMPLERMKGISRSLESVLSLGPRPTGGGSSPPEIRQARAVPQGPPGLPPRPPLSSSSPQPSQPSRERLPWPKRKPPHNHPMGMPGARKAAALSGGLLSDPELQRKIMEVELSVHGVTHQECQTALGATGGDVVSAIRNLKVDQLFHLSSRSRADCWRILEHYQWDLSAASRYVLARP
To be noted: at 0.1 µM.

Assay [17] concerns the target T2, Non-receptor tyrosine-protein kinase TNK1 (Homo sapiens). The following applies: at 1 µM.
The target in assay [18] is Activated CDC42 kinase 1 (Homo sapiens) (UniProt Q07912). To be noted: at 0.1 µM.
For assay [19] the target is unchanged. The following applies: at 1 µM.
In assay [20] the target is High affinity nerve growth factor receptor (Homo sapiens) (UniProt P04629). To be noted: at 0.1 µM.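 Further: each value is a mean of replicate percent inhibition readings against TRKA kinase.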
Sequence of High affinity nerve growth factor receptor (Homo sapiens) (P04629 33-796 limits assumed): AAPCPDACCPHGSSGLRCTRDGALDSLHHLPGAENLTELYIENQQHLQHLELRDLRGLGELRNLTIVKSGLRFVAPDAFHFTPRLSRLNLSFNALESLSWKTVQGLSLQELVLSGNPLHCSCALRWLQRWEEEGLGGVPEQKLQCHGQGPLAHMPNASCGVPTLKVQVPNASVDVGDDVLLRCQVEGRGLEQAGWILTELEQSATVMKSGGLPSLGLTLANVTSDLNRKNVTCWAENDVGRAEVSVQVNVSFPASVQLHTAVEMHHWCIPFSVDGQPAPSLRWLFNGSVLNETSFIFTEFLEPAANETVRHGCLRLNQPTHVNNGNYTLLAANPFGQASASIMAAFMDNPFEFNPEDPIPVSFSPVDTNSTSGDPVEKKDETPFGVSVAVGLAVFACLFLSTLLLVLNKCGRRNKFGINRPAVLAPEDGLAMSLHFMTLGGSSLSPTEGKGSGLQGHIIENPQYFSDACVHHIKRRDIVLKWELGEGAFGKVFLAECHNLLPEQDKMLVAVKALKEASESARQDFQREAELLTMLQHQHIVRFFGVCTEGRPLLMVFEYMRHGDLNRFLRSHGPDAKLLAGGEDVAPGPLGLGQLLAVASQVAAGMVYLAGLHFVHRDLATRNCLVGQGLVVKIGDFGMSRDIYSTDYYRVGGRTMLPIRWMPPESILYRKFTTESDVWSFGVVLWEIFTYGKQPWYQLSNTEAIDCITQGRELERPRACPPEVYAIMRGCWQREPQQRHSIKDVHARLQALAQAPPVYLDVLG

Sequence of Proto-oncogene tyrosine-protein kinase ROS (Homo sapiens) (P08922 whole entry): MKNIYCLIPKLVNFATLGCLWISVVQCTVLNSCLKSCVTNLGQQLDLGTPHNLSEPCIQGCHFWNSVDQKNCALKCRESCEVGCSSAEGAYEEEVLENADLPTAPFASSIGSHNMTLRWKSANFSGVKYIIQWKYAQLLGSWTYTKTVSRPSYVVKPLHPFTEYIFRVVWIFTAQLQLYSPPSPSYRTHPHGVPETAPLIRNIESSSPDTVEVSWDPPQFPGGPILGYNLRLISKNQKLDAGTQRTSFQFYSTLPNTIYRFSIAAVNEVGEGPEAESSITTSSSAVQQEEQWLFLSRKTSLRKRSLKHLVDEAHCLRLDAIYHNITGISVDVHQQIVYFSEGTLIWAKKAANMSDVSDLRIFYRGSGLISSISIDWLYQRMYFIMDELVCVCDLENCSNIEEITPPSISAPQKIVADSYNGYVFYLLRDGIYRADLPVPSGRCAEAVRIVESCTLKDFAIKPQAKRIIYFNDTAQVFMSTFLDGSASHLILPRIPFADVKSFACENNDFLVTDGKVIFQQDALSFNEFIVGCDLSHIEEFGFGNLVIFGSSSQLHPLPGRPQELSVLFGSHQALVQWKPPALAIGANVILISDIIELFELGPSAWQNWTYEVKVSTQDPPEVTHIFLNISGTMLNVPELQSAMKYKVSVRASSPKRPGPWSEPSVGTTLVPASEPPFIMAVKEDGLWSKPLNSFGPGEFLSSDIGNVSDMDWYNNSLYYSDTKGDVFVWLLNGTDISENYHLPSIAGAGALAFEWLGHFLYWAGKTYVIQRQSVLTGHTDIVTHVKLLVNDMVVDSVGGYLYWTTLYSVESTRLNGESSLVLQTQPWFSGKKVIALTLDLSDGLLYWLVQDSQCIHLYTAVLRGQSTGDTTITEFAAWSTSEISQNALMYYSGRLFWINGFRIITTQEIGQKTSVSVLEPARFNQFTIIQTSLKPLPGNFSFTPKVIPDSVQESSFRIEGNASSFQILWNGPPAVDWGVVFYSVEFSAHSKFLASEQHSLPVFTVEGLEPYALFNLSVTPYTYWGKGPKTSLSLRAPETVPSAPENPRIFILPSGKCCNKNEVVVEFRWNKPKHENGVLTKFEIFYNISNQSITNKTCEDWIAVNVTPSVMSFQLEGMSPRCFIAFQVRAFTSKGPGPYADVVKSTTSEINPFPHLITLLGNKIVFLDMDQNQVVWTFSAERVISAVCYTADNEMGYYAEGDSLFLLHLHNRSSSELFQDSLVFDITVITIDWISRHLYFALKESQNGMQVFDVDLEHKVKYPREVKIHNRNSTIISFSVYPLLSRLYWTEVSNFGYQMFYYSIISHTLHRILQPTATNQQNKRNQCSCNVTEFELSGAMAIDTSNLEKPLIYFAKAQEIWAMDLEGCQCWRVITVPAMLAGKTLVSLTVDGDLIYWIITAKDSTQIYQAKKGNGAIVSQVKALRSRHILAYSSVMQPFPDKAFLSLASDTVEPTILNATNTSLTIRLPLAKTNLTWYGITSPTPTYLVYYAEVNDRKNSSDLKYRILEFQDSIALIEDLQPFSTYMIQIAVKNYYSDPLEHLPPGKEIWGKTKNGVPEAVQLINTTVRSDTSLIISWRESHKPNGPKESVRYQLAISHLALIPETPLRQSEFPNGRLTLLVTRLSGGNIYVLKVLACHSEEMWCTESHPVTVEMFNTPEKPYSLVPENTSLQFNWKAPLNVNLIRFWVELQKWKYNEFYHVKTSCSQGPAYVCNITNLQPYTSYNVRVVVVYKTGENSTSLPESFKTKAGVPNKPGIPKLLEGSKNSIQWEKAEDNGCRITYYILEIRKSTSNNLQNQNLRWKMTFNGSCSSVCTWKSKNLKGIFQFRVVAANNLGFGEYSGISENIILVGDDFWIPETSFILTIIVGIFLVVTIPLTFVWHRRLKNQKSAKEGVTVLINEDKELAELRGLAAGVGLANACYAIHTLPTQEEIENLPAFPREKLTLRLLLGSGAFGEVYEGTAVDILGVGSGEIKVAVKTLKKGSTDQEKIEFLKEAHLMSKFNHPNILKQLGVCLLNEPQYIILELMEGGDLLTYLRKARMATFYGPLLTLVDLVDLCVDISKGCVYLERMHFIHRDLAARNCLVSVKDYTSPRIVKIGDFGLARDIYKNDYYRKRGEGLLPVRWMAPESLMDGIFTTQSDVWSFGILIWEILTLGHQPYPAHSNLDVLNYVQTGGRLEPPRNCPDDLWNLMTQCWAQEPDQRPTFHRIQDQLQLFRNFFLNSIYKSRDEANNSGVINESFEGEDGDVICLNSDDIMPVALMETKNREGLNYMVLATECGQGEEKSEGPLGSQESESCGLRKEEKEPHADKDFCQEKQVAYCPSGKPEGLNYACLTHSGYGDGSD
Sequence of Proto-oncogene tyrosine-protein kinase receptor Ret (Homo sapiens), P07949 [Y791F] (P07949 whole entry Y791F): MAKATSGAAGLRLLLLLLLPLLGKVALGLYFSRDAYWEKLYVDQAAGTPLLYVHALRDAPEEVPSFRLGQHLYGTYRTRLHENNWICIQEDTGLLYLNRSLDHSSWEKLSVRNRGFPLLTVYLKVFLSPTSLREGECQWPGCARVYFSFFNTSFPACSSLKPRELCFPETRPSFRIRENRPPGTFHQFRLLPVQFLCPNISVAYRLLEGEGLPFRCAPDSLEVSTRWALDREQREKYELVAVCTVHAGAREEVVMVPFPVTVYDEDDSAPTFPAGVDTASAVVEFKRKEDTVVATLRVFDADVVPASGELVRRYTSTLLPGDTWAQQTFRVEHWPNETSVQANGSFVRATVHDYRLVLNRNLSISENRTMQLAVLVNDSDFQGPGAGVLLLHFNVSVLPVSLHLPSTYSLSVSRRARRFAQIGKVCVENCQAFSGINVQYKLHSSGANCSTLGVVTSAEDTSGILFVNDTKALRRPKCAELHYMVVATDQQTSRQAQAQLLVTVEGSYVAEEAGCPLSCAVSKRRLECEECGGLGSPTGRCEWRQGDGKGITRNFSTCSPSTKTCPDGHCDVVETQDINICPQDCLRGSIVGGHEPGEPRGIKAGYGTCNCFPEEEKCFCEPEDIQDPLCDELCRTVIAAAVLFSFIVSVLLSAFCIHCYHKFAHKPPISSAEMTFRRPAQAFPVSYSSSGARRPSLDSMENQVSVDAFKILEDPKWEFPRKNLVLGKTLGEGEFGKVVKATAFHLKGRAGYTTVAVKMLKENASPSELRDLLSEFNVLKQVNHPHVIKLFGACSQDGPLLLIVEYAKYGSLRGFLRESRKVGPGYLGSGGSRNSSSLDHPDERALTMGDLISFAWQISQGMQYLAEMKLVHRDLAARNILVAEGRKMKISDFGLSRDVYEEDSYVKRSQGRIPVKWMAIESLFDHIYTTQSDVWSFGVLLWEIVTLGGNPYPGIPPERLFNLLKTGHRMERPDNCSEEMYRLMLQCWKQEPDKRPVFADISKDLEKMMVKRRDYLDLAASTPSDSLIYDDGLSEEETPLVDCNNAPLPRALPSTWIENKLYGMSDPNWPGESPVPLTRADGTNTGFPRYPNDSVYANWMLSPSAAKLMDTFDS
Sequence of Proto-oncogene tyrosine-protein kinase Src (Homo sapiens) (P12931 2-536 limits assumed): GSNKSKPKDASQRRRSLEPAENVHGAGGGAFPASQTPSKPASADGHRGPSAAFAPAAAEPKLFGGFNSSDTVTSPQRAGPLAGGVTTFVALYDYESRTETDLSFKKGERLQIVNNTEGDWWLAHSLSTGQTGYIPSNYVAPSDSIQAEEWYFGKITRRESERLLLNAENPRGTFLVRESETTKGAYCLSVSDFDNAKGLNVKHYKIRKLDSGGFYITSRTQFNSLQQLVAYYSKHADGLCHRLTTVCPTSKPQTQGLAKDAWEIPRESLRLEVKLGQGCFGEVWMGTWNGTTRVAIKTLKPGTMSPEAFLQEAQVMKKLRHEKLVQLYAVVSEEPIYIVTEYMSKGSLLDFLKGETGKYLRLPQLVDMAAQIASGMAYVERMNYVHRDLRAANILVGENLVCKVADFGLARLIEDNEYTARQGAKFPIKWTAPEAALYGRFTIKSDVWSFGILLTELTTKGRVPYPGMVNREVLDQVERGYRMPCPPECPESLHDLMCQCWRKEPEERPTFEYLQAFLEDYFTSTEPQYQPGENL

What is called inhibition is the relative decrease from the control value, in per cent. For the compound `Nc1nc(-c2ccc3c(c2)C(=Cc2cc(Br)c(O)c(Br)c2)C(=O)N3)cs1`, the inhibition was 7.25% in assay [1]; -0.43% in assay [2]; 2.87% in assay [3]; 2.9% in [4]; 7.73% in assay [5]; 0.53% in assay [6]. Further, the inhibition in assay [7] was -0.25%; in [8], 9.94%; in assay [9] it was 53%; in assay [10] it was 1.06%; in [11], 0.99%; in [12], -1.8%. Moreover, the inhibition was -1% in assay [13]; -0.24% in [14]; 3.72% in assay [15]; 0.05% in assay [16]; 37.1% in assay [17]; -1.13% in [18]. Besides, the results for the inhibition in assay [19] and in assay [20] were -0.19% and 1.01%, respectively.

In the case of `Cc1cccc(-c2n[nH]cc2-c2ccc3ncccc3n2)n1`, the inhibition came out at 18.7% in assay [1]; 3.7% in assay [2]; 1.79% in [3]; 1.26% in assay [4]; 4.08% in assay [5]; 2.63% in [6]. Moreover, the inhibition in [7] was 3.67%; in assay [8] it was 0.03%; in assay [9], 3.34%; in assay [10] it was 1.27%; in assay [11] it was -0.38%; in assay [12], 0.76%. The inhibition in [13] is 1.51%; in assay [14] it was 1.2%; in [15] it was 3.33%; in [16], -0.63%; in assay [17], 0.33%; in [18], -0.11%. The inhibition was 0.91% in assay [19] and -1% in [20].

Turning to `COc1cc2ncn(-c3cc(O[C@H](C)c4ccccc4Cl)c(C(N)=O)s3)c2cc1OC`, the inhibition worked out at 63.8% in [1]; 14.8% in assay [2]; 17.8% in [3]; 10.7% in assay [4]; 36.5% in assay [5]; 7.81% in [6]. The inhibition was 40.7% in assay [7]; 2.69% in assay [8]; 6.05% in [9]; 1.76% in assay [10]; -0.3% in [11]; 5.59% in [12]. The inhibition in assay [13] came to 19.3%; in [14] it was 12.7%; in [15], 41.7%; in assay [16], 17.7%; in assay [17] it was 70.8%; in assay [18], 6.31%. Besides, the inhibition in assay [19] was 28.2%; in assay [20] it was 1.31%.

With `O=C1NC(=O)C(c2cccc(Cl)c2)=C1Nc1ccc(O)c(Cl)c1`, the inhibition in [1] was 2.96%; in assay [2] it was -9.4%; in assay [3], 6%; in [4] it was 1.16%; in assay [5], 7.24%; in assay [6] it was 3.33%. The inhibition in assay [7] was 5.62%; in assay [8], -0.46%; in [9] it was -1.95%; in [10] it was 1.76%; in [11] it was 0.79%; in assay [12], 1.84%. In addition, the inhibition in assay [13] was 1.44%; in assay [14] it was 1.54%; in assay [15] it was 3.61%; in [16], 0.52%; in assay [17] it was 8.8%; in assay [18], -0.75%. Moreover, the inhibition was -0.58% in assay [19] and -3.23% in assay [20].

In the case of `CC1=C(C(=O)Nc2ccc3[nH]ncc3c2)C(c2ccc3ccccc3c2)CC(=O)N1` (stereo not given), the inhibition in assay [1] was determined as 60.5%; in assay [2], 34%; in assay [3], 67.5%; in assay [4], 7.1%; in assay [5], 14.5%; in assay [6], 13%. Besides, the inhibition in [7] is 64.9%; in assay [8], 1.12%; in assay [9], 1.41%; in assay [10], 2.43%; in assay [11], 2.59%; in assay [12] it was 2.81%. The inhibition in [13] amounted to 9.73%; in [14], 3.02%; in assay [15], 8.68%; in assay [16], 3.25%; in assay [17] it was 22.4%; in assay [18], 2.91%. The inhibition in [19] turned out to be 20.3%; in [20], 3.43%.

As to `[O-][S+]1CCN(Cc2ccc(-c3ccc4ncnc(Nc5ccc(OCc6ccccc6)c(F)c5)c4c3)o2)CC1`, the inhibition in [1] worked out at 5.92%; in assay [2] it was 2.75%; in assay [3] it was 7.9%; in assay [4], 3.51%; in assay [5] it was 1.61%; in [6] it was 5.28%. The inhibition in assay [7] was 8.51%; in assay [8], -1.06%; in [9], -3.12%; in [10], -2.3%; in assay [11], -0.11%; in [12] it was 3.42%. Also, the inhibition in assay [13] worked out at 4.7%; in assay [14], 2.18%; in assay [15] it was 2.24%; in assay [16] it was 0.61%; in [17] it was 7.01%; in assay [18], 0.67%. Also, the inhibition in assay [19] was found to be 0.38%; in [20], 1.24%.

As for `CC1=C(C(=O)Nc2ccc3[nH]ncc3c2)C(c2ccc(Cl)c(Cl)c2)CC(=O)N1` (stereo not given), the inhibition in assay [1] stood at 25.4%; in [2], 3.91%; in assay [3] it was 15%; in [4] it was 2.14%; in assay [5], 8.67%; in assay [6] it was 17.4%. Besides, the inhibition in [7] is 24.9%; in assay [8], 1.99%; in assay [9], -3.08%; in assay [10], -3.45%; in assay [11], 1.43%; in assay [12], 2.26%. In addition, the inhibition in [13] is 6.35%; in assay [14], 2.31%; in assay [15], 4.81%; in [16] it was -0.39%; in assay [17], 9.22%; in assay [18] it was 0.3%. Besides, the inhibition was 1.41% in assay [19] and 2.44% in assay [20].
